Assay results as given in PubChem BioAssay (NCATS).
Records with an inconclusive call do not appear. A number with no mark means an inactive call. Active and inactive are the calls of the source. The call rests on the fitted dose curve; in most records, active means well fitted inhibition curve with a large enough effect; inconclusive means small, poorly fitted or top-dose-only effect; inactive means no such curve, though single readings can be large or run the other way.

test: Primary qHTS for inhibitors of nuclear receptor binding SET domain protein 2 (NSD2) in an RCH-ACV wild type WT cells (2C) (AID 1645877); conditions: RCH-ACV (leukaemia line) NSD2 WT (2C) viability, CellTiter-Glo, 72 h; series mostly up to 44.9 µM; activity change, negative = cell killing: at the top concentration; further: nearly all actives have a fitted effect of over 70% in size
Excerpt: Assay Provider: Jonathan D. Licht, MD
University of Florida College of Medicine, Gainesville, FL
Mutations in epigenetic regulators are common in relapsed pediatric acute lymphoblastic leukemia (ALL). Here, we uncovered the mechanism underlying the relapse of ALL driven by an activating mutation of the NSD2 histone methyltransferase (p.E1099K). […] Correction of this mutation restored glucocorticoid sensitivity. The transcriptional response to glucocorticoids was blocked in NSD2 mutant cells due to depressed glucocorticoid receptor (GR) levels and the failure of glucocorticoids to autoactivate GR expression. […] Pre-treatment of NSD2 p.E1099K cell lines and PDX samples with PRC2 inhibitors reversed glucocorticoid resistance in vitro and in vivo.
High-throughput drug screening of isogenic RCH-ACV cell lines was performed at the National Center for Advancing Translational Science (NCATS), National Institutes of Health as previously described (1). Briefly, isogenic RCH-ACV NSD2 p.E1099K mutant (9B) and WT cells (2C) were plated at 500 cells/well in a 1536-well plate with a 72-hour incubation with compounds prior to addition of CellTiter-Glo to assess cell viability. NCATS libraries screened include: NPC, MIPE 5.0, Kinase and NPACT. To determine compound activity in the qHTS assay, the concentration-response data for each sample was plotted and modeled by a four-parameter logistic fit yielding IC50 and efficacy (maximal response) values. The area under the curve (AUC) of the dose-response curve ensures both efficacy (magnitude of cell killing) and potency (concentration that elicits cell killing) are accounted for in the analysis of activity.
1. Tobie D Lee, Olivia W Lee, Kyle R Brimacombe, Lu Chen, Rajarshi Guha, Sabrina Lusvarghi, Bethilehem G Tebase, Carleen Klumpp-Thomas, Robert W Robey, Suresh V Ambudkar, Min Shen, Michael M Gottesman, Matthew D Hall. A High-Throughput Screen of a Library of Therapeutics Identifies Cytotoxic Substrates of P-glycoprotein. Mol Pharmacol. 2019, Nov;96(5):629-640.
On the % scale 0 is the no-effect control and ±100 the full control effect.

| Structure (SMILES) | activity change, negative = cell killing | outcome | Potency |
| --- | --- | --- | --- |
| C/C=C/c1ccc(O[C@@H]2O[C@H](CO)[C@@H](O)[C@H](O)[C@H]2O)c(OC)c1 | -33.7% |  |  |
| CCOc1ccc2nc(SCCN3CCOCC3)[nH]c2c1 | -15.1% |  |  |
| CC1(C)CCCC2(C)C(C(=O)O)=CCC12 (stereo not given) | -14.6% |  |  |
| O=C(OC[C@H]1O[C@H](O[C@]2(CO)O[C@H](CO)[C@@H](O)[C@@H]2O)[C@H](O)[C@@H](O)[C@@H]1O)c1ccccc1 |  | inactive [at 17.3 µM] |  |
| O=C(O)Cc1cn(C2OCC(O)C(O)C2O[C@@H]2O[C@H](CO)[C@@H](O)[C@H](O)[C@H]2O)c2ccccc12 (stereo not given in full) |  | inactive [at 17.3 µM] |  |
| Cc1cc(C(=O)N2Cc3cnn(C)c3Nc3ccccc32)ccc1CNC(=O)N1CCC[C@H]1C(=S)N1CCCN(C)CC1 | -16.9% |  |  |
| CC(C)Oc1ccc(C(=O)NC(CNC(=O)CN(C)C)Cc2ccc(-c3cn4cccc(C(C)O)c4n3)cc2)cc1Cl (stereo not given) |  |  | 64.9 nM (active) |
| C/C=C1\[C@H](O[C@@H]2O[C@H](CO)[C@@H](O)[C@H](O)[C@H]2O)OC=C(C(=O)OC)[C@H]1CC(=O)O | -18.8% [at 17.3 µM] |  |  |
| CCC[C@@H]1O[C@@H]2C[C@H]3[C@@H]4CCC5=CC(=O)C=C[C@]5(C)[C@H]4[C@@H](O)C[C@]3(C)[C@]2(C(=O)CO)O1 |  |  | 5.8 nM (active) |
| O=C(O)/C=C/c1ccc(-c2ccc(O)c(C34CC5CC(CC(C5)C3)C4)c2)cc1 |  |  | 145 nM (active) |
| CC1(C)C=CN2C(=O)C3=CCCN3C(=O)[C@@H]2C[C@@]12Nc1ccccc1C2=O | -8.61% |  |  |
| COc1ccc(F)cc1-c1cc(NC(=O)[C@@H]2CCCNC2)ncc1Cl |  |  | 64.9 nM (active) |
| CC1CCCCN1S(=O)(=O)c1ccc(N2CCCC2=O)cc1 (stereo not given) | -16.7% |  |  |
| Cc1nc2sc(C(=O)NCc3ccncc3)c(N)c2c(C)c1Cl | -33.4% |  |  |
| C[C@H]1CC[C@@]2(OC1)O[C@H]1CC3C4CC[C@H]5C[C@@H](O)[C@H](O)C[C@]5(C)C4=CC(=O)[C@]3(C)[C@H]1[C@@H]2C (stereo not given in full) | -21.2% [at 17.3 µM] |  |  |
| CC(C)C[C@H](CC(=O)NO)C(=O)N[C@H](C(=O)N[C@@H](C)C(=O)NCCN)C(C)(C)C | -8.71% [at 9.23 µM] |  |  |
| CC(C)(O)/C=C/CC(C)(O)C1C(O)CC2(C)C3CCC4C(C)(C)C(=O)CCC4(C)C3CCC12C (stereo not given) | -15.6% [at 17.3 µM] |  |  |
| CC12CCC(C(OC3OC(COC4OCC(O)(CO)C4O)C(O)C(O)C3O)C1)C(C)(C)O2 (stereo not given) | 2.1% [at 17.3 µM] |  |  |
| C=C[C@@]12COC(=O)C(=C)C1[C@@H](O)[C@H](C(=C)C(=O)OC)[C@@H](OC(=O)C(=C)CO)C2 (stereo not given in full) |  |  | 7090 nM (active) |
| CN(C)c1nc(NC2CCC(NC(=O)c3ccc(F)c(F)c3)CC2)nc2ccccc12 (stereo not given) |  |  | 6490 nM (active) |

| Structure (SMILES) | activity change, negative = cell killing | outcome | Potency |
| --- | --- | --- | --- |
| COc1cc2c(cc1O)[C@H](c1ccc(O[C@@H]3O[C@H](CO)[C@@H](O)[C@H](O)[C@H]3O)c(OC)c1)[C@@H](CO)[C@](O)(CO)C2 |  | inactive [at 17.3 µM] |  |
| CC(C)CC(=O)O[C@@H]1OC=C(CO[C@@H]2O[C@H](CO)[C@@H](O)[C@H](O)[C@H]2O)[C@H]2[C@@H]3O[C@H]3[C@@](O)(CO)[C@@H]12 |  | inactive [at 17.3 µM] |  |
| CN[C@H](CC(C)C)C(=O)N[C@H]1C(=O)N[C@@H](CC(N)=O)C(=O)N[C@H]2C(=O)N[C@H]3C(=O)N[C@H](C(=O)N[C@H](C(=O)O)c4cc(O)cc(O)c4-c4cc3ccc4O)[C@H](O[C@H]3C[C@](C)(N)[C@@H](O)[C@H](C)O3)c3ccc(c(Cl)c3)Oc3cc2cc(c3O[C@@H]2O[C@H](CO)[C@@H](O)[C@H](O)[C@H]2O[C@H]2C[C@](C)(NCc3ccc(-c4ccc(Cl)cc4)cc3)[C@@H](O)[C@H](C)O2)Oc2ccc(cc2Cl)[C@H]1O | -3.97% [at 17.3 µM] |  |  |
| CC(C)(C(=O)NCC(F)(F)C(F)(F)F)C(=O)NC1C(=O)Nc2ccccc2-c2ccccc21 (stereo not given) |  |  | 14500 nM (active) |
| CC(=O)O[C@H]1CC(C)(C)CC2[C@@]13[C@H](O)C[C@]1(C)[C@@]2(CCC2[C@@]4(C)CC[C@H](O[C@@H]5OC[C@H](O[C@@H]6O[C@H](CO)[C@@H](O)[C@H](O)[C@H]6O[C@@H]6OC[C@@H](O)[C@H](O)[C@H]6O)[C@H](O)[C@H]5O[C@@H]5O[C@H](CO)[C@@H](O)[C@H](O)[C@H]5O)C(C)(C)C4CC[C@]21C)O[C@@H]3O (stereo not given in full) |  |  | 1090 nM (active) |
| C=CC(C)(C)C12C=C(OC)C(=O)N3C(C(C)C)C(=O)NC31N(OC)c1ccccc12 (stereo not given) | -6.67% [at 17.3 µM] |  |  |
| CC(C)C(NC(=O)c1ccc2ccccc2n1)C(=O)NC(CC(=O)O)C(=O)COc1c(F)cccc1F (stereo not given) | -1.09% |  |  |
| C=C1CC[C@@H]2[C@](C)(CO[C@@H]3O[C@H](CO)[C@@H](O)[C@H](O)[C@H]3O)[C@H](O)CC[C@@]2(C)[C@@H]1C/C=C1/C(=O)OC[C@H]1O | -7.26% [at 17.3 µM] |  |  |
| COC(C(=O)N1Cc2[nH]nc(NC(=O)c3ccc(N4CCN(C)CC4)cc3)c2C1)c1ccccc1 (stereo not given) |  |  | 45.9 nM (active) |
| CC(C)S(=O)(=O)NC[C@H](C)c1ccc(NC(=O)c2cc(F)cc(F)c2)cc1 | -9.43% |  |  |
| COc1c2c(c(C)c3c1C(=O)OC3)O[C@@]1(C)CCC3(C(C)(C)O)OC(=O)CC[C@]3(C)[C@H]1C2 (stereo not given in full) | -25.2% [at 17.3 µM] |  |  |
| O=C(/C=C/c1ccc(O)cc1)N[C@@H](Cc1ccc(O)cc1)C(=O)O |  | inactive |  |
| O=C(O[C@H]1[C@@H]2C=CO[C@@H](O[C@@H]3O[C@H](CO)[C@@H](O)[C@H](O)[C@H]3O)[C@@H]2[C@@]2(CO)O[C@@H]12)c1ccccc1 | -9.99% [at 17.3 µM] |  |  |
| OCCc1ccc(O[C@@H]2O[C@H](CO)[C@@H](O)[C@H](O)[C@H]2O)cc1 |  | inactive |  |
| CC(C)CCC1(O)C(=O)C(C)(C)C(O[C@@H]2O[C@H](CO)[C@@H](O)[C@H](O)[C@H]2O)C(C)(C)C1O (stereo not given in full) | -20.1% [at 17.3 µM] |  |  |
| CC1CCC2C(C)(C)[C@@H](O)CC[C@]2(C)C12Cc1c(O)cc3c(c1O2)CN(C(CCC(=O)O)C(=O)O)C3=O (stereo not given in full) | -12.7% [at 17.3 µM] |  |  |
| C=CC1C(OC2OC(CO)C(O)C(O)C2O)OC=C(C(=O)OC)C1CC1CC(=O)CC(CCc2ccc(O)cc2)O1 (stereo not given) | -3.32% [at 17.3 µM] |  |  |
| CC1=C(CCC(C)O[C@@H]2O[C@H](CO)[C@@H](O)[C@H](O)[C@H]2O)C(C)(C)CCC1=O (stereo not given in full) | -11.6% |  |  |
| COCCOc1cnc2ccn([C@H](C)c3nnc4c(F)cc(-c5cnn(C)c5)cn34)c(=O)c2c1 | -12.7% |  |  |
| Cc1cc(O)cc(O[C@@H]2O[C@H](CO)[C@@H](O)[C@H](O)[C@H]2O)c1 | -12% |  |  |
